# Results: the supplement of paper PMC9135407
# “And” between values parts separate entries of the source, which are not always exact repeats. Identical values can stand only once. Counter-ions that a name gives are not always drawn. The whole screen tested about 5,800 compounds, of which about 620 (11%) showed activity.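 The calls were made as follows: active = score above a cut-off or among the top three wells of a plate; in these data no inactive exceeds 0.85.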 Shown is part of a subset that was picked to be rich in actives.
# System: primary human hepatic stellate cells (donor 1)
# Test: scaled lipid accumulation score (0 = DMSO-like, 1 = nortriptyline-like); higher = stronger HSC inactivation (lipid re-accumulation), active = hit call of the paper
# Details: 48 h
# [1] = library stock concentration: 1 mM
# [2] = library stock concentration: 3.33 mM
# [3] = library stock concentration: 10 mM
# [4] = library stock concentration: 6.1 mM
# [5] = library stock concentration: 80 uM
# [6] = library stock concentration: 400 uM
# [7] = library stock concentration: 2 mM
# [8] = library stock concentration: 8.9 mM
structure (smiles),measurement,setting,value
CCCCCCC=CCCCCCCCCCCOC(C)=O [11-cis Vaccenyl Acetate],scaled lipid accumulation score,[1],≤ 0 (inactive)
Nc1nc(Nc2ccc(S(N)(=O)=O)cc2)nn1C(=S)Nc1c(F)cccc1F [Cdk1/2 Inhibitor III],scaled lipid accumulation score,[2],0.782 (inactive)
CCCCC/C=C\C[C@@H](O)/C=C/C=C\C/C=C\CCCC(=O)O,scaled lipid accumulation score,library stock concentration: 100 uM,≤ -0.021 (inactive)
CCc1cc2c(cc1CC)CC(NC[C@H](O)c1ccc(O)c3[nH]c(=O)ccc13)C2.O=C(O)C=CC(=O)O [Indacaterol Maleate],scaled lipid accumulation score,[3],1.15 (active)
CCC(NC(C)C)C(O)c1ccc(O)c2[nH]c(=O)ccc12 (stereo unspecified) [Procaterol hydrochloride],scaled lipid accumulation score,[4],≤ 0 (inactive)
same,scaled lipid accumulation score,[3],≤ -0.006 (inactive)
CCc1cc2c(cc1CC)CC(NC[C@H](O)c1ccc(O)c3[nH]c(=O)ccc13)C2 [Indacaterol Maleate],scaled lipid accumulation score,[2],0.494 (inactive)
CCC(NC(C)C)C(O)c1ccc(O)c2[nH]c(=O)ccc12 (stereo unspecified) [Procaterol hcl],scaled lipid accumulation score,library stock concentration: 6.9 mM,≤ -0.006 (inactive)
Cc1nc2ccc(-n3ncc(C(=O)c4cc5ccccc5[nH]4)c3N)cc2[nH]1 [listing 1 of 2 here],scaled lipid accumulation score,[5],0.004 (inactive)
same,scaled lipid accumulation score,[6],≤ -0.001 (inactive)
same,scaled lipid accumulation score,[7],≤ 0 (inactive)
Cc1nc2ccc(-n3ncc(C(=O)c4cc5ccccc5[nH]4)c3N)cc2[nH]1 [listing 2 of 2 here],scaled lipid accumulation score,[3],0.907 (active)
O=C(O)c1cc2ccccc2[nH]1 [Indole-2-carboxylic acid],scaled lipid accumulation score,[3],≤ 0 (inactive)
CC(C)c1cc(C(C)C)c(CC(=O)NS(=O)(=O)Oc2c(C(C)C)cccc2C(C)C)c(C(C)C)c1 [Avasimibe],scaled lipid accumulation score,[2],≤ 0 (inactive)
same,scaled lipid accumulation score,[3],≤ 0 (inactive)
COc1cccc(NC(=O)/C=C/c2ccc(Cl)cc2)c1 [listing 1 of 2 here],scaled lipid accumulation score,[3],1.2 (active)
COc1cccc(NC(=O)/C=C/c2ccc(Cl)cc2)c1 [listing 2 of 2 here],scaled lipid accumulation score,[3],0.153 (inactive)
COc1cc(/C=C/c2ccc(Cl)cc2)cc(OC)c1,scaled lipid accumulation score,[1],≤ 0 (inactive)
CCCCC/C=C\CCCCCCCCCCCCC(=O)O [14(Z)-Eicosenoic Acid],scaled lipid accumulation score,[1],≤ 0 (inactive)
CN1CCN(c2ccc3nc(-c4c(N)c5c(F)cccc5[nH]c4=O)[nH]c3c2)CC1 [Dovitinib (TKI-258) Dilactic Acid],scaled lipid accumulation score,[3],0.445 (inactive)
CN1CCN(c2ccc3nc(-c4c(N)c5c(F)cccc5[nH]c4=O)[nH]c3c2)CC1 [listing 1 of 2 here],scaled lipid accumulation score,[6],0.945 (active)
same,scaled lipid accumulation score,[7],1.11 (active)
same,scaled lipid accumulation score,[3],1.08 (active)
CN1CCN(C(=O)c2nc3ccc(Cl)cc3[nH]2)CC1,scaled lipid accumulation score,[3],0.076 (inactive)
"CN1CCN(c2ccc3nc(-c4c(N)c5c(F)cccc5[nH]c4=O)[nH]c3c2)CC1 [Dovitinib (TKI-258, CHIR-258)]",scaled lipid accumulation score,[2],1.25 (active)
same,scaled lipid accumulation score,[3],1.13 (active)
CC(O)C(=O)O.CC(O)C(=O)O.CN1CCN(c2ccc3nc(-c4c(N)c5c(F)cccc5[nH]c4=O)[nH]c3c2)CC1 [Dovitinib (TKI-258) Dilactic Acid],scaled lipid accumulation score,[2],1.27 (active)
CN1CCN(c2ccc3nc(-c4c(N)c5c(F)cccc5[nH]c4=O)[nH]c3c2)CC1 [listing 2 of 2 here],scaled lipid accumulation score,[5],0.779 (inactive)
CCOc1ccc(-c2nc3ccc(-c4nc5ccc(N6CCN(C)CC6)cc5[nH]4)cc3[nH]2)cc1,scaled lipid accumulation score,[8],0.339 (inactive)
CC[C@@H]1Cn2c(c3nc(-c4ccccc4)nc-3n(C)c2=O)N1,scaled lipid accumulation score,[3],0.008 (inactive)
c1cnc2cc3c(cc2n1)[C@@H]1CNC[C@H]3C1 [Varenicline tartrate],scaled lipid accumulation score,[3],≤ 0 (inactive)
NC(=O)[C@@H]1CCCN1C(=O)[C@H](Cc1c[nH]cn1)NC(=O)[C@@H]1CCC(=O)N1,scaled lipid accumulation score,[3],≤ 0 (inactive)
CC[C@@H](C(=O)[C@@H](C)[C@@H](O)[C@H](C)CCc1ccc(C)c(O)c1C(=O)O)[C@H]1O[C@](CC)([C@H]2CC[C@](O)(CC)[C@H](C)O2)C[C@@H]1C [Lasalocid sodium salt],scaled lipid accumulation score,,0.439 (inactive)
CC[C@@H](C(=O)[C@@H](C)[C@@H](O)[C@H](C)CCc1ccc(C)c(O)c1C(=O)O)[C@H]1O[C@](CC)([C@H]2CC[C@](O)(CC)[C@H](C)O2)C[C@@H]1C [Lasalocid sodium],scaled lipid accumulation score,[3],0.665 (inactive)
COc1ccc(C2CC(c3c(O)cc(C)oc3=O)=NCCS2)c(OC)c1 (stereo unspecified),scaled lipid accumulation score,[3],0.164 (inactive)
CCCCC[C@](C)(O)/C=C/[C@H]1[C@H](O)CC(=O)[C@@H]1CCCCCCC(=O)O [15(S)-15-methyl Prostaglandin E1],scaled lipid accumulation score,[1],0.012 (inactive)
Cc1nnc(-c2ccc3occ(-c4ccc([S+](C)[O-])cc4)c3c2)o1 (stereo unspecified),scaled lipid accumulation score,[3],0.106 (inactive)
NC(=O)Cc1cccc(C(=O)c2ccccc2)c1N [Nepafenac],scaled lipid accumulation score,[2],≤ 0 (inactive)
same,scaled lipid accumulation score,[3],0.098 (inactive)
O=C(O)C1CSCN1 (stereo unspecified),scaled lipid accumulation score,[3],≤ 0 (inactive)
COc1c(OC)c2occc2c2oc(=O)ccc12 [Pimpinellin],scaled lipid accumulation score,[3],≤ 0 (inactive)
O=C(O)CCC/C=C/C[C@@H]1[C@@H](/C=C/[C@@H](O)COc2cccc(C(F)(F)F)c2)[C@H](O)C[C@@H]1O [5-trans Fluprostenol],scaled lipid accumulation score,[1],0.008 (inactive)
CC(C)COCC(CN(Cc1ccccc1)c1ccccc1)N1CCCC1 (stereo unspecified) [Bepridil hydrochloride],scaled lipid accumulation score,,0.677 (inactive)
same,scaled lipid accumulation score,library stock concentration: 5 mM,0.569 (inactive)
same,scaled lipid accumulation score,[3],0.175 (inactive) and 0.195 (inactive)
c1ccc(CN(CC2=NCCN2)c2ccccc2)cc1 [Antazoline phosphate],scaled lipid accumulation score,[3],0.143 (inactive)
c1ccc(CN(CC2=NCCN2)c2ccccc2)cc1 [Antazoline hydrochloride],scaled lipid accumulation score,,0.544 (inactive)
same,scaled lipid accumulation score,[3],0.11 (inactive)
c1ccc(CN(CC2=NCCN2)c2ccccc2)cc1 [Antazoline HCl],scaled lipid accumulation score,[2],≤ 0 (inactive)
same,scaled lipid accumulation score,[3],0.363 (inactive)
CC(C)COCC(CN(Cc1ccccc1)c1ccccc1)N1CCCC1.Cl (stereo unspecified),scaled lipid accumulation score,library stock concentration: 12.4 mM,0.96 (active)
Nc1cc2c(ncn2CCOCP(=O)(O)O)c(=O)[nH]1 [PMEG hydrate],scaled lipid accumulation score,[3],≤ -0.055 (inactive)
CO[C@H]1C=CC=C(C)C(=O)NC2=CC(=O)C(NCCN(C)C)=C(C[C@@H](C)C[C@H](OC)[C@H](O)[C@@H](C)C=C(C)[C@@H]1OC(N)=O)C2=O.Cl [17-DMAG (Alvespimycin) HCl],scaled lipid accumulation score,[3],1.24 (active)
C=CCNC1=C2C[C@@H](C)C[C@H](OC)[C@H](O)[C@@H](C)/C=C(\C)[C@H](OC(N)=O)[C@@H](OC)/C=C\C=C(/C)C(=O)NC(=CC1=O)C2=O [17-AAG (Tanespimycin)],scaled lipid accumulation score,[2],0.613 (inactive)
C=CCNC1=C2C[C@@H](C)C[C@H](OC)[C@H](O)[C@@H](C)C=C(C)[C@H](OC(N)=O)[C@@H](OC)C=CC=C(C)C(=O)NC(=CC1=O)C2=O [17-AAG (Tanespimycin)],scaled lipid accumulation score,[3],0.873 (active)
COC1=C2C[C@@H](C)C[C@H](OC)[C@H](O)[C@@H](C)/C=C(\C)[C@H](OC(N)=O)[C@@H](OC)/C=C\C=C(/C)C(=O)NC(=CC1=O)C2=O [Geldanamycin],scaled lipid accumulation score,[2],0.54 (inactive)
same,scaled lipid accumulation score,[8],0.573 (inactive)
same,scaled lipid accumulation score,[3],0.493 (inactive)
CO[C@H]1/C=C\C=C(/C)C(=O)NC2=CC(=O)C(NCCN(C)C)=C(C[C@@H](C)C[C@H](OC)[C@H](O)[C@@H](C)/C=C(\C)[C@@H]1OC(N)=O)C2=O [17-DMAG (Alvespimycin) HCl],scaled lipid accumulation score,[2],0.404 (inactive)
CCCCC[C@H](O)/C=C/[C@@H]1[C@@H](C/C=C/CCCC(=O)O)[C@H](O)C[C@H]1O [5-trans Prostaglandin F2.beta.],scaled lipid accumulation score,[1],≤ 0 (inactive)
O=C1OC(O)C(c2cc3ccccc3s2)=C1Br (stereo unspecified),scaled lipid accumulation score,[1],0.04 (inactive)
O=C1O/C(=C/Br)CC[C@H]1c1cccc2ccccc12 [(S)-Bromoenol lactone],scaled lipid accumulation score,[1],0.103 (inactive)
COc1cc(OC)c(C(=O)CCCN2CCCC2)c(OC)c1 [Buflomedil hydrochloride],scaled lipid accumulation score,,0.025 (inactive)
COc1cc(C(=O)OCCCN2CCCN(CCCOC(=O)c3cc(OC)c(OC)c(OC)c3)CC2)cc(OC)c1OC [Dilazep dihydrochloride],scaled lipid accumulation score,,0.164 (inactive)
COc1cc(N)c(Cl)cc1C(=O)OCCN1CCCCC1,scaled lipid accumulation score,[3],≤ -0.007 (inactive)
COc1cc(C(=O)NCCCCCC(=O)O)cc(OC)c1OC [Capobenic acid],scaled lipid accumulation score,[4],≤ 0 (inactive)
COc1cc(C(=O)N2CCOCC2)cc(OC)c1OC [Trimetozine],scaled lipid accumulation score,library stock concentration: 7.1 mM,≤ 0 (inactive)
COc1cc(OC)c(C(=O)CCCN2CCCC2)c(OC)c1,scaled lipid accumulation score,[3],≤ 0 (inactive)
COc1cc(OC)c(C(=O)CCCN2CCCC2)c(OC)c1 [Buflomedil HCl],scaled lipid accumulation score,[2],≤ 0 (inactive)
same,scaled lipid accumulation score,[3],≤ 0 (inactive)
COc1cc(C(=O)OCCCN2CCCN(CCCOC(=O)c3cc(OC)c(OC)c(OC)c3)CC2)cc(OC)c1OC.Cl.Cl,scaled lipid accumulation score,[3],0.84 (active)
COc1cc(N)c(Cl)cc1C(=O)OCCCN1CCCCC1,scaled lipid accumulation score,[3],0.126 (inactive)
COc1cc(C(=O)OCCCN2CCCN(CCCOC(=O)c3cc(OC)c(OC)c(OC)c3)CC2)cc(OC)c1OC.Cl.Cl [Dilazep dihydrochloride],scaled lipid accumulation score,[3],1.06 (active)
COc1cc(C(=O)OCCC[NH+]2CCC[NH+](CCCOC(=O)c3cc(OC)c(OC)c(OC)c3)CC2)cc(OC)c1OC.[Cl-].[Cl-] [Dilazep hydrochloride],scaled lipid accumulation score,[3],0.951 (active)
CC1(C)CCCC2(C)C1CCC1(C)OC(=O)CC12 (stereo unspecified) [Sclareolide],scaled lipid accumulation score,[2],≤ 0 (inactive)
same,scaled lipid accumulation score,[3],0.09 (inactive)
NC(=O)c1ccc(N(C(N)=O)c2c(F)cccc2F)nc1-c1ccc(F)cc1F,scaled lipid accumulation score,[5],≤ -0.001 (inactive)
same,scaled lipid accumulation score,[6],≤ -0.001 (inactive) and ≤ -0.005 (inactive)
same,scaled lipid accumulation score,[7],≤ -0.001 (inactive) and 0.083 (inactive)
same,scaled lipid accumulation score,[2],≤ 0 (inactive)
same,scaled lipid accumulation score,[3],≤ 0 (inactive) and 0.012 (inactive) and ≤ -0.005 (inactive)
